PolyA inh = polyadenylation inhibitors in yeast reporter cells, primary screen, luminescence, S. cerevisiae | S. cerevisiae SKY197-pL101 polyadenylation reporter, beta-gal luminescence; efflux-impaired pdr1/pdr3 knockout yeast; score 100 = 6 SD above DMSO | hit rate 0.02% among 300,000 | AID 1875, 2009 | activity score, % at 12 µM;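 active means lowest replicate activity score at least 50, where 100 means six control SD above control mean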;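 further: yeast exposed to compound for 9 h at 30 °C; higher score means more reporter readthrough which indicates perturbed polyadenylation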
HTR5A ag = HTR5A agonists in luminescence cell assay, primary screen, counter-screen for OPRM1-OPRD1 heterodimer agonist project, full-deck HTS; 5-hydroxytryptamine receptor 5A (Homo sapiens), P47898; cell-based; activation, % at 9.3 µM; hit rate 0.61% among 340,000; AID 504692, 2011; in the data active means activation mostly above about 9.5%, no sharp cut-off; inactive means mostly below about 7.6%;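 further: 0% = cells with vehicle only and 100% = reference agonist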
NALP1 inh = NALP1 inflammasome inhibitors in reconstituted yeast, colorimetric, S. cerevisiae, triplicate retest; S. cerevisiae NALP1/ASC/caspase-1 growth, X-gal OD620, 72 h; inhibition, % at 10 µM; hit rate 0.61% among 280,000; AID 2071, 2009; in the data active means inhibition mostly above about 24%, no sharp cut-off; inactive means mostly below about 32%
OPRM1-OPRD1 ag = agonists of OPRM1-OPRD1 heterodimerization, primary screen, cell-based, luminescence. cells. AID 504326, 2011. activation, % at 9.3 µM. hit rate 0.3% among 340,000; in the data active means activation above about 18%;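 further: 0% = vehicle-treated cells and 100% = reference agonist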
MOR-DOR inv ag = inverse agonists of MOR-DOR heterodimerization, primary screen, cell-based, luminescence; inhibition, % at 9.3 µM; Mu-type opioid receptor (Homo sapiens) + Delta-type opioid receptor (Homo sapiens), …; cell-based MOR-DOR heterodimer luminescence, inverse agonism; hit rate 0.21% among 340,000; in the data active means inhibition above about 22%, passing the limit was not always enough;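 further: 0% = cells with DMSO and 100% = wells without cells with DMSO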
HTR5A inv ag = HTR5A inverse agonists in luminescence cell assay, primary screen, counter-screen for OPRM1-OPRD1 heterodimer inverse agonist project, full-deck HTS; 5-hydroxytryptamine receptor 5A (Homo sapiens), P47898; HTR5A cell line, inverse agonism; inhibition, % at 9.3 µM; hit rate 0.083% among 340,000; AID 504634, 2011; in the data active means inhibition mostly above about 23%, no sharp cut-off; inactive means mostly below about 18%;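 further: 0% = cells with DMSO and 100% = no-cell wells with DMSO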
Starred values were filed as active, the others as inactive; nt = no result given. A selection: hits, their analogues and other compounds. The true share with any hit is near 1.6%.

SMILES	PolyA inh	HTR5A ag	NALP1 inh	OPRM1-OPRD1 ag	MOR-DOR inv ag	HTR5A inv ag
CCC(=O)NC(c1ccccc1)c1nc2ccccc2[nH]1 (stereo unspecified)	1.3	-2.1	25.0*	-2.0	11.4	-11.8
CC(C)(C)C(=O)/C(=C\c1ccc([N+](=O)[O-])cc1)n1cncn1	-69.6	nt	55.2*	nt	nt	nt
CCn1c(=O)c([N+](=O)[O-])c(Cl)c2ccccc21	-21.2	-7.5	-16.5	-7.3	34.7*	18.6
CC(=O)N/C(=C\c1ccc(F)cc1)C(=O)OCc1ccccc1	-8.7	-0.9	29.9	-2.7	13.1	3.2
CCN(CC)C(=O)C1CCCN(c2ccc([N+](=O)[O-])cc2)C1 (stereo unspecified)	-10.9	-1.9	34.8*	-1.8	8.5	4.9
CC1(C)Cc2c(sc3c2c(=O)n(-c2cccc(Cl)c2)c(=O)n3CC(N)=O)CO1	4.4	0.1	nt	-2.1	10.7	10.4
CCc1cccc(NS(=O)(=O)c2ccc3c(c2)NC(=O)CC(=O)N3)c1	22.3	-2.9	35.9*	-2.4	12.3	7.2
CCOC(=O)C1CCN(c2ccc([N+](=O)[O-])cc2)CC1	0.2	12.8*	4.2	-2.9	14.5	-1.5
O=C(CN1CCCC1)N1CCCc2c1c(=O)oc1ccc(OCc3ccccc3)cc21	4.7	2.2	28.8*	0.5	-2.3	-6.7
O=C(O)CNC(=O)CC1S/C(=N/N=C2/NC(=O)CS2)NC1=O (stereo unspecified)	2.7	3.2	-1.4	-1.9	12.2	-7.9
COc1ccccc1NNC(=O)c1cc(C(C)(C)C)nn1Cc1ccccc1	-3.0	7.5	9.5	-3.7	19.0	-11.8
Cc1ccc(OCC(=O)Nc2cc(S(=O)(=O)N3CCCCC3)ccc2C)c([N+](=O)[O-])n1	-7.5	4.3	38.8	1.5	-8.0	-2.0
CC(=O)NC1C(=O)N=C(SC(C)C(=O)Nc2cccc(Cl)c2)NC1=O (stereo unspecified)	-7.3	3.6	-1.6	-1.4	8.0	-9.4
COc1ccc2c(c1)[nH]c1c(Cl)ncnc12	-23.5	11.7*	18.6	1.8	-11.2	9.2
Cc1nc(C)c(C(=O)NNS(=O)(=O)c2ccccc2)s1	15.1	10.1*	nt	-1.0	7.2	-27.9
Cc1cc(N2CCC(C(=O)NC3CC3)CC2)nc(-c2ccccc2)n1	-10.5	1.5	-15.3	-2.5	14.0	4.9
CCOCCn1c(SCc2ccc(C)cc2)nc2c1c(=O)[nH]c(=O)n2C	-12.0	12.9*	12.6	0.0	0.0	-31.6
CC1CCN(CCCCOc2ccc(Br)cc2)CC1	-3.3	1.9	12.5	-0.6	3.4	-5.0
Cc1ccn2c(-c3n[nH]c(=S)n3C)c(C)nc2c1	-4.9	-1.1	2.1	-2.3	12.2	8.6
O=C(c1cc(-c2ccccn2)nc2c(Cl)cccc12)N1CCN(C(=O)C2CCCO2)CC1 (stereo unspecified)	-22.4	-2.1	37.7*	-2.1	9.7	5.6
Cc1ccc(CN2C(=O)C(C)Nc3ncnc(N4CCN(c5ccccn5)CC4)c32)cc1 (stereo unspecified)	13.1	-17.1	nt	-12.1	55.5*	56.0*
Cc1ccccc1CN(C)C(C)C(=O)Nc1ccccc1F (stereo unspecified)	-8.6	-2.0	-5.0	1.5	-7.7	5.0
CCOC(=O)C1CCCN(CCC(=O)Nc2cc(C)cc(C)c2)C1 (stereo unspecified)	-3.5	10.2*	-44.6	-2.5	13.3	-25.1
CCN(CC(=O)Nc1ccc2c(c1)OCCO2)C(=O)c1ccc(Cl)cc1Cl	-7.1	7.2	nt	-1.3	7.1	-10.5
Cc1c(OC(C)C(=O)NCC2CCC(C(=O)O)CC2)ccc2c(-c3ccccc3)cc(=O)oc12 (stereo unspecified)	20.0	0.5	-5.4	-3.5	17.6	21.8
SMILES	PolyA inh	HTR5A ag	NALP1 inh	OPRM1-OPRD1 ag	MOR-DOR inv ag	HTR5A inv ag
CCC(C)c1ccc(OCCn2ccnc2)cc1 (stereo unspecified)	-10.2	1.2	53.4*	-3.1	15.8	7.2
COC(=O)\C(C(C)=O)=C(/C=C/C=C/C=C/N(C)C)N(C)C	1.4	-0.1	0.0	-1.6	7.8	0.3
CCc1c(C)nc2ncnn2c1N1CCCC(C(=O)Nc2ccc(NC(C)=O)cc2)C1 (stereo unspecified)	1.4	12.9*	2.3	1.6	-9.8	-25.9
Cc1cc(C)n(CC(O)CN2c3ccccc3Sc3ccccc32)n1 (stereo unspecified)	-4.2	5.6	-8.8	4.9	-28.6	4.1
COc1ccc(C(=O)C(CCCCC(CN(C)C)C(=O)c2ccc(OC)cc2)CN(C)C)cc1 (stereo unspecified)	-3.9	-2.1	24.8*	0.0	-0.2	-4.1
CCCN1CCC(NC(=O)CC2C(=O)NCCN2Cc2ccccc2C)CC1 (stereo unspecified)	7.0	16.1	1.2	-1.3	6.7	-38.8
O=C(CCc1nnc(C2(c3ccc(Cl)cc3)CCC2)o1)NCCCn1cccn1	-15.0	7.8	0.1	-1.4	7.2	-23.0
COc1ccc(-c2nnn(CC(=O)NC3CCCc4ccccc43)n2)cc1OC (stereo unspecified)	18.2	3.3	42.2*	-0.8	4.3	3.4
Fc1ccc(C2CCCN2Cc2nc(Cc3ccccc3F)no2)cc1 (stereo unspecified)	-2.3	0.6	24.5*	4.0	-21.2	-2.0
Cc1cc(C)c(NS(=O)(=O)c2ccc(NC(=O)/C=C/C(=O)O)cc2)c(C)c1	1.7	nt	51.3*	nt	nt	nt
CCc1nnc(NC(=O)c2ccc(Br)c(S(=O)(=O)N3CCOCC3)c2)s1	23.6	-0.4	13.6	1.4	-10.9	1.1
Cc1cccc(NC(=O)COC(=O)c2nn(C)c(=O)c3ccccc23)c1C	nt	-1.4	nt	-2.7	13.4	5.4
CC(=O)OCC1=C(C(=O)O)N2C(=O)[C@@H](NC(=O)Cc3cccs3)[C@H]2SC1	-14.2	-1.2	135.8*	-3.5	17.6	15.4
O=S(=O)(CC(CN1CCCC1)N1CCCC1)c1ccc2ccccc2c1 (stereo unspecified)	15.4	4.9	51.7*	-1.2	6.1	10.2
CCOC(=O)N1CCN(C(=O)CN(C2CCCCC2)S(=O)(=O)c2ccc(Cl)cc2)CC1	-0.2	-0.1	22.9	2.9	-15.6	-27.0
CC(C)(C)OC(=O)NCc1ccc(NC(=O)c2nc[nH]c2C(=O)N[C@@H](Cc2ccccc2)C(=O)OCc2ccccc2)cc1	20.2	24.7*	nt	40.9*	-227.8	-105.3
O=C(NC1=NCCS1)c1ccc([N+](=O)[O-])cc1Cl	-12.5	-1.2	-6.5	4.4	-23.1	3.2
Cc1cc(C)c2cc(CN(CCO)C(=O)Nc3ccc(F)cc3)c(=O)[nH]c2c1	15.5	-2.4	2.2	-1.1	6.3	-22.3
c1ccc(-c2ccc(-c3cn4c(n3)CCC4)cc2)cc1	-27.6	2.1	51.3*	-2.0	10.1	-5.4
Cc1ccc(F)c(CNC(=O)C2CCC(=O)N(Cc3ccccn3)C2)c1F (stereo unspecified)	-1.3	-2.7	-4.6	-1.9	10.4	15.4

Assay outcomes from PubChem BioAssay.
